Measured values from PubChem BioAssay (NCI).
The panel holds about 83,000 compounds, 20% with a hit somewhere; the sample as a whole holds those more often.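 A percent growth of 40 corresponds to 60% growth inhibition; 0 means no net growth; -100 means all cells died. Active threshold: below 10.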 Calls of active or inactive are those of the source.

Columns and labels:
Experiment in all cases: NCI-60 one-dose screen, 48 h (100 = growth as untreated, 0 = no growth, -100 = all killed)
Conditions in all cases: 10 µM unless noted
[1] = test system: NCI-H23 lung
[2] = test system: NCI-H226 lung
[3] = test system: NCI-H322M lung
[4] = test system: HOP-62 NSCLC
[5] = test system: NCI-H460 lung
[6] = test system: HOP-92 NSCLC
[7] = test system: NCI-H522 lung
[8] = test system: A549/ATCC NSCLC
[9] = test system: 786-0 renal
[10] = test system: COLO 205 colon
[11] = test system: DU-145 prostate
[12] = test system: K-562 leukemia
[13] = test system: MALME-3M melanoma
[14] = test system: MDA-MB-231 breast
[15] = test system: RXF 393 renal
[16] = test system: SF-268 CNS
[17] = test system: SF-295 CNS
[18] = test system: SF-539 CNS
[19] = test system: UACC-257 melanoma
[20] = test system: M14 melanoma

Measured: growth

C=C(C)[C@@H]1CC[C@]2(C(=O)O)CC[C@]3(C)[C@H](CC[C@@H]4[C@@]5(C)C[C@@H](Cc6cn(CCO[C@@H]7O[C@H](COC(C)=O)[C@H](OC(C)=O)[C@H](OC(C)=O)[C@H]7OC(C)=O)nn6)[C@H](O)C(C)(C)[C@@H]5CC[C@]43C)[C@@H]12
active: [6] -3.81%
inactive: [1] 60.5% | [2] 81.9% | [3] 82.7% | [4] 80.7% | [5] 62% | [7] 64.1% | [8] 61.8% | [9] 78.9% | [10] 96.5% | [11] 81.8% | [12] 53% | [13] 77.7% | [14] 48.1% | [15] 77.5% | [16] 61.2% | [17] 76.7% | [18] 79.3% | [19] 61.9% | [20] 81.2%

COCCNC(=O)c1ccc(-c2nc3ccc4[nH]ncc4c3c3c2CCCC3)cc1
inactive: [1] 43.5% | [2] 50.7% | [3] 29.1% | [4] 40.1% | [5] 27.1% | [6] 56.8% | [7] 30.6% | [8] 30.4% | [9] 31.7% | [10] 27.7% | [11] 41.3% | [12] 24.9% | [13] 30.5% | [14] 50.4% | [15] 11.8% | [16] 32.4% | [17] 32.5% | [18] 12.2% | [19] 71.2% | [20] 35.1%

COc1cc(OC)cc(C2=C3CC[C@@H]4[C@H](CC[C@]5(C)C(=O)CC[C@@H]45)C3=CC3C(O)c4cccnc4N4C(=O)COC234)c1 (stereo not given in full)
inactive: [1] 98.6% | [2] 102% | [3] 114% | [4] 95.3% | [5] 103% | [6] 104% | [7] 90.3% | [8] 94.2% | [9] 98.5% | [10] 109% | [11] 110% | [12] 92.7% | [13] 103% | [14] 97.8% | [15] 107% | [16] 92.8% | [17] 97.6% | [18] 102% | [19] 98.1% | [20] 104%

CS(=O)(=O)c1cccc(-c2c(-c3cccc(OS(N)(=O)=O)c3)nc3sccn23)c1
inactive: [1] 108% | [2] 92.5% | [3] 98.2% | [4] 93.8% | [5] 105% | [6] 77.8% | [7] 96.9% | [8] 106% | [9] 101% | [10] 117% | [11] 113% | [12] 100% | [13] 102% | [14] 93% | [15] 107% | [16] 101% | [17] 98.3% | [18] 93.5% | [19] 106% | [20] 105%

Cc1cc(Cl)ccc1NC(=O)c1cc2ccccc2cc1O
inactive: [2] 33.5% | [4] 33.9% | [8] 20.8% | [9] 28.4% | [10] 99.8% | [11] 31.1% | [14] 23.7% | [15] 28% | [16] 30.8% | [18] 22.6% | [20] 30.4%
active: [1] 7.5% | [3] -1.74% | [5] 2.76% | [6] -12.1% | [7] -8.43% | [12] 9.93% | [13] 7.3% | [17] 8.91% | [19] -5.38%

CN(CCn1sc(=O)n(Cc2ccccc2)c1=O)Cc1ccc2c(Cl)cc(Cl)c(O)c2n1
inactive: [1] 50.1% | [2] 61.9% | [3] 41% | [4] 25.2% | [5] 19.8% | [6] 36% | [7] 80.9% | [8] 32.6% | [9] 37.6% | [10] 93.7% | [11] 51.6% | [12] 13.7% | [13] 63.7% | [14] 46.4% | [15] 53.7% | [16] 46.1% | [17] 30.5% | [18] 47.1% | [19] 78.5% | [20] 49.4%

COc1cc(-c2csc(NC(=O)c3cc(-n4cnc(C)c4)cc(C(F)(F)F)c3)n2)cc(OC)c1OC
inactive: [1] 61.2% | [2] 58% | [3] 67% | [4] 72.4% | [5] 33.8% | [7] 38.5% | [8] 60.2% | [9] 60.2% | [10] 84.9% | [11] 56.4% | [12] 26.8% | [13] 67.7% | [14] 61.3% | [15] 66.7% | [16] 68.6% | [17] 57.9% | [18] 90.9% | [19] 81.9% | [20] 66.7%
active: [6] 6.13%
